# High-throughput results (PubChem BioAssay)
# AI-2 QS modul = Vibrio harveyi AI-2 quorum sensing modulators, primary screen, JMH597 strain, luminescence/OD600 ratio; Vibrio harveyi JMH597 AI-2 luminescence/OD600 ratio, 9 h; stronger effect = lower value; strain lacks LuxN and CqsS sensors; 0 = neutral-control median; activity change, % at 7.5 µM; 300,000 compounds, 0.4% hits; in the data active = activity change below about -75%, passing the limit was not always enough;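 also: luminescence divided by OD600 gain over 9 h not by final OD600 alone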
# Rin1-Abl PPI inh = inhibitors of Rin1-Abl protein binding, primary screen, biochemical, TR-FRET | inhibition, % at 7.35 µM | Tyrosine-protein kinase ABL1 (Homo sapiens) + Ras and Rab interactor 1 (Homo sapiens), … | 360,000 compounds, 0.4% hits; in the data active = inhibition above about 5%, passing the limit was not always enough
# sPLA2-III inh = human group III sPLA2 inhibitors, primary screen, biochemical, QFRET, BODIPY PC-A2 liposome substrate; QFRET BODIPY PC-A2 liposome hydrolysis, fluorescence; inhibition, % at 12.2 µM; 370,000 compounds, 0.56% hits; AID 743126, 2013;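 active = inhibition above mean plus 3 SD of compounds lying within the high and low control bounds, cut at about 19% in these data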;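 also: 0% = median of test compound wells and 100% = no enzyme DMSO wells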
# Target sequence (Q9NZ20 whole entry, looked up): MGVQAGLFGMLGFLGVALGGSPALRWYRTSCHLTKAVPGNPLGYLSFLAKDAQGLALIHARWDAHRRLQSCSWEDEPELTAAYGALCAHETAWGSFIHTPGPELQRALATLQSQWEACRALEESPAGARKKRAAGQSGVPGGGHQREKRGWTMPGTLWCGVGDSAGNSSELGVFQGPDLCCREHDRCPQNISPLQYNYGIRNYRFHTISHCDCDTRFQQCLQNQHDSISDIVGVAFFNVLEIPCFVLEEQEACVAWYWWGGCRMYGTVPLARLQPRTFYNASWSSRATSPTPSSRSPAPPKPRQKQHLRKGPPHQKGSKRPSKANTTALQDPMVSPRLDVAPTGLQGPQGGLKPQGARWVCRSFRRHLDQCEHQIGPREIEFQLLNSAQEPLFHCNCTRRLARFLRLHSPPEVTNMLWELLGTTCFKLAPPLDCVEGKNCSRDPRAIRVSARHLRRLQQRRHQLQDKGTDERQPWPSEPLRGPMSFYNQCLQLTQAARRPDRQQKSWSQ
# ARNT TACC3 PPI = disruptors of ARNT/TACC3 protein interaction, primary screen, biochemical, AlphaScreen, single concentration; 390,000 compounds, 0.66% hits; inhibition, % at 9.99 µM; AlphaScreen His-ARNT PAS-B/GST-TACC3 binding, luminescence; TACC3 fragment carries E629A point mutation;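 active = mean inhibition of replicates at least 50% and at least half of replicates each reaching 50%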;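 also: 0% = complete ARNT plus TACC3 wells and 100% = ARNT alone without TACC3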
# Rin1 Abl conf = Rin1-Abl binding inhibitor retest, confirmation, biochemical, TR-FRET; shares compounds with Rin1-Abl PPI inh; purified proteins; 1,300 compounds, 49% hits; inhibition, % at 7.35 µM
# GFP quencher = GFP fluorescence inhibitors and quenchers, artefact control for Rin1-Abl interaction inhibitor project, biochemical; shares compounds with Rin1-Abl PPI inh; inhibitors/quenchers counterscreen; inhibition, % at 6.75 µM; 1,300 compounds, 8.5% hits; AID 602125, 2011;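 also: ABL1-eGFP fusion protein alone without its partner RIN1-SBP; 0% = protein with vehicle and 100% = wells lacking protein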
# ARNT Alpha ctr = AlphaScreen signal interference compounds, dose response, artefact control for ARNT-TACC3 interaction inhibitor project, biochemical, luminescence, cherry-pick. shares compounds with ARNT TACC3 PPI. AID 651705, 2012. His-ARNT PASB-GST AlphaScreen artifact counter-screen. AC50, µM (titrated, usually from 68 µM), for inactives: top-dose activity change, negative = signal decrease. 1,200 compounds, 50% hits;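 active = every separate test run was called active for a drop in luminescence, with AC50 within twice the top valid dose, actives reach about 71 µM in these data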
# sPLA2 confirm = human group III sPLA2 inhibitors, confirmation, biochemical, QFRET, triplicate. 2,000 compounds, 34% hits. AID 743280, 2014. recombinant hGIII-sPLA2, BODIPY PC-A2 QFRET fluorescence. shares compounds with sPLA2-III inh. inhibition, % at 12.2 µM;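 active = mean inhibition across triplicates above the hit cutoff set in the earlier primary screen, cut at about 19% in these data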;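 also: 0% = enzyme with DMSO and 100% = DMSO wells lacking enzyme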
# 535nm interf = 535nm fluorescence optical interference, confirmation, artefact control for HGIII-sPLA2 inhibitor project, biochemical, QFRET. shares compounds with sPLA2-III inh. BODIPY FL product fluorescence interference. inhibition, % at 12.2 µM. 2,000 compounds, 8.5% hits;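 active = average inhibition above the solvent-only control mean plus 3 SD, cut at about 6% in these data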;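 also: 0% = DMSO with substrate plus product and 100% = DMSO with substrate alone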
# BODIPY interf DR = 535nm fluorescence optical interference, dose response, artefact control for HGIII-sPLA2 inhibitor project, biochemical, QFRET; shares compounds with sPLA2-III inh; BODIPY FL product fluorescence interference, cell-free; IC50, µM; 240 tested, under 10 active;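 active = IC50 at or below 10 µM; inactive = IC50 above 10 µM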
# An asterisk follows results filed as active; nt = no result given. Rows were chosen to be rich in hits. Some 1.5% of all compounds tested hit in one or more screens of this group. Rule as the data show it, unless noted: active = inhibition above about 6.5%; inactive = the rest.
SMILES,AI-2 QS modul,Rin1-Abl PPI inh,sPLA2-III inh,ARNT TACC3 PPI,others
COC(=O)[C@@H]1[C@@H](CO)[C@@H]2Cn3c(ccc(-c4ccncc4)c3=O)[C@H]1N2CCc1ccccc1,nt,nt,nt,-5.2,
O=c1[nH]c(O)c(Cc2ccc3c(c2)OCO3)c(=O)[nH]1,12.5,-3.2,13.0,23.2*,ARNT Alpha ctr=7.2%
CCOC(=O)c1cc2c(cn1)[C@H](CCO)NC2,nt,-1.9,3.1,58.6*,ARNT Alpha ctr=-15.4%
C/C=C/c1ccc([C@@H]2[C@@H](CO)N3CCCCN(C(=O)Cc4ccncc4)C[C@@H]23)cc1,nt,nt,nt,0.2,
O=C1CN=C(c2ccccc2F)c2cc(Cl)ccc2N1,7.1,0.6,19.3*,-6.6,sPLA2 confirm=-1.9;535nm interf=-6.8
O=C1NC(=S)NC(=O)C1c1ccccc1,nt,2.6,8.5,-5.5,
COP(=O)(OC)C(NS(=O)(=O)c1ccccc1)C(Cl)(Cl)Cl (centres undefined),17.2,8.0*,-0.5,-0.4,Rin1 Abl conf=-0.5;GFP quencher=-0.8
CCc1ccc(/C=C(/C#N)C(N)=S)cc1,15.9,-1.8,24.1*,-4.9,sPLA2 confirm=29.4*;535nm interf=3.1;BODIPY interf DR=>122
COC(=O)[C@@H]1[C@@H](CO)[C@@H]2Cn3c(ccc(-c4ccccc4F)c3=O)[C@H]1N2Cc1cccnc1,nt,nt,nt,-5.0,
Clc1cccc(N2CCNCC2)c1Cl,8.5,0.5,24.6*,-5.2,sPLA2 confirm=9.2;535nm interf=-11.9
O=C(Cc1cccnc1)N1CCCCN2[C@H](C1)[C@H](c1ccc(/C=C/c3ccccc3)cc1)[C@@H]2CO,nt,nt,nt,11.4,
CN(C)C(=O)[C@@H]1[C@@H](CO)[C@@H]2Cn3c(cccc3=O)[C@H]1N2CC1CC1,nt,nt,nt,1.2,
CCN(CC)C(=O)c1ccc2c(c1)C1C(Cl)C(Sc3ccccc3[N+](=O)[O-])CC1C(C(=O)O)N2 (centres undefined),52.9,6.8*,nt,34.9,Rin1 Abl conf=-0.8;GFP quencher=16.7*
O=C(C[N+]12CCC(CC1)C(CO)C2)c1ccc([N+](=O)[O-])cc1 (centres undefined),17.6,3.9,3.6,1.7,
C[C@]12CCC3C(CC[C@H]4C[C@H](O)CC[C@]34C)C1CC(=O)[C@@H]2O (some centres undefined),nt,1.6,1.3,6.5,
O=C1CC(c2ccccc2)CN1 (centres undefined),nt,2.5,24.2*,3.9,sPLA2 confirm=2.9;535nm interf=-2.8
CCOc1ccc(Cc2c(O)[nH]c(=O)[nH]c2=O)cc1,-4.1,7.2,2.5,4.1,
O=C(C[N+]12CCC(CC1)C(OC(=O)c1ccccc1)C2)c1ccc([N+](=O)[O-])cc1 (centres undefined),26.3,-2.4,21.7*,-1.8,sPLA2 confirm=13.5;535nm interf=-20.9
O=C(Cc1cccnc1)N1CCCCN2[C@H](CO)[C@@H](c3ccc(C#CC4(O)CCCC4)cc3)[C@H]2C1,nt,nt,nt,-6.2,
COP(=O)(OC)C(Nc1ccccn1)c1ccccc1 (centres undefined),6.6,-3.9,18.7,-7.9,
COC(=O)[C@@H]1[C@@H](CO)[C@@H]2Cn3c(cccc3=O)[C@H]1N2C(=O)C1CC1,nt,nt,nt,-1.7,
CN(C)CC#Cc1ccc([C@@H]2[C@@H](CO)N3CCCCN(C(=O)Cc4ccccn4)C[C@H]23)cc1,nt,nt,nt,-1.3,
Cc1cc(C)cc(N2C(=O)NC(=O)/C(=C\C=C\c3ccco3)C2=O)c1,8.9,0.8,-8.2,3.8,
CCCNC(=O)[C@@H]1[C@@H](CO)[C@@H]2Cn3c(cccc3=O)[C@H]1N2CCC,nt,nt,nt,-6.5,
O=C(O)C[C@H]1CC[C@@H]2NC[C@H](O)COC[C@H]2O1,nt,nt,nt,0.2,
SMILES,AI-2 QS modul,Rin1-Abl PPI inh,sPLA2-III inh,ARNT TACC3 PPI,others
c1ccc2c3c([nH]c2c1)CNCC3,18.1,0.7,23.5*,-2.0,sPLA2 confirm=18.0;535nm interf=-6.9
c1ccc(-c2cc(-c3ccccc3)[n+](-c3ccccc3)c(-c3ccccc3)c2)cc1,25.0,-1.0,5.7,0.9,
CC(=NCc1ccco1)c1c(O)n(C)c(=O)n(C)c1=O,14.5,-4.2,7.5,-3.5,
Cc1ccc(N2C(=O)NC(=O)/C(=C/C=C/c3ccco3)C2=O)cc1,23.5,6.2*,-13.9,-2.3,Rin1 Abl conf=2.7;GFP quencher=0.4
CC1CC2(C)C(CCC3C2CCC2(C)C(OP(=O)(N4CC4)N4CC4)CCC32)CC1=O (centres undefined),nt,2.6,24.7*,12.6,sPLA2 confirm=-1.2;535nm interf=-24.8
COc1cc2c(c(OC)c1OC)-c1ccc(O)c(=O)cc1[C@@H](NC(C)=O)CC2,nt,2.6,-8.7,68.9*,ARNT Alpha ctr=-22.3%
CN(C)[C@@H]1C(=O)C(C(N)=O)=C(O)[C@@]2(O)C(=O)C3=C(O)c4c(O)cccc4[C@@](C)(O)C3[C@H](O)C12 (some centres undefined),-81.6*,18.8*,4.0,44.6*,Rin1 Abl conf=1.9;GFP quencher=0.2;ARNT Alpha ctr=-1.2%
COC(=O)[C@H]1[C@H](CO)[C@H]2Cn3c(ccc(-c4cccc(F)c4)c3=O)[C@@H]1N2Cc1ccncc1,nt,nt,nt,-2.3,
CN(C)c1ccc(-[n+]2c(-c3ccccc3)cc(-c3ccccc3)cc2-c2ccccc2)cc1,42.7,-7.0,22.2*,17.4,sPLA2 confirm=27.2*;535nm interf=-37.4
Cc1cccc(NC(=O)C(C)N2CC=C(c3ccccc3)CC2)c1 (centres undefined),4.1,0.3,-9.7,62.2*,ARNT Alpha ctr=-27.0%
CCOC(=O)c1cnc(N2CC2)nc1N,nt,0.3,5.3,5.7,
CCC(=NCc1ccco1)c1c(O)n(C)c(=O)n(C)c1=O,4.0,0.3,19.7*,11.7,sPLA2 confirm=-1.2;535nm interf=-7.0
